Giardia FBPA inh – inhibitors of Giardia lamblia fructose-1,6-bisphosphate aldolase. 290,000 compounds, 0.71% hits. A8B2U2. purified Giardia FBPA. Potency, µM (series often up to 59.6 µM), for inactives: at the highest dose activity, negative = inhibition, hits mostly inhibitors; active = well fitted inhibition curve with a large enough effect; inconclusive = small, poorly fitted or top-dose-only effect, or effect the other way; also: nearly all actives have a fitted effect of over 55% in size
Target sequence (A8B2U2 whole entry, looked up): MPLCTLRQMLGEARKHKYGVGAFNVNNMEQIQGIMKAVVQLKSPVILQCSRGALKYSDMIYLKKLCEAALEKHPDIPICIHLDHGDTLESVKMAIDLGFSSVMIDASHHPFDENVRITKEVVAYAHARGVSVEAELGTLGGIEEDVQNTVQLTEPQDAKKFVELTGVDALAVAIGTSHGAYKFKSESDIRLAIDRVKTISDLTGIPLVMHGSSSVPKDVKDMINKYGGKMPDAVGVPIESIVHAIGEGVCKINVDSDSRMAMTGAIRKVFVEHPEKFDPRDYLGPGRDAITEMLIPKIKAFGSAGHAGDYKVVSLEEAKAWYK
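Giardia FBPA (40 nM reagent) was preincubated 10 min at RT with compound (up to 57.5 uM final), then substrate plus GAPDH/TPI/NAD/arsenate coupling system with diaphorase/resazurin was added; resorufin fluorescence (525/598 nm) was read after 20 min.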
FMDV inh – blocks foot and mouth disease virus; FMDV antiviral cell-based qHTS; Potency, µM (doses to about 57.9 µM), for inactives: at the highest dose activity change, negative = inhibition, hits mostly inhibitors; 410,000 compounds, 1.2% hits; AID 1159524; calls by dose curve; tested in HEK293T cells; also: read-out not given here; nearly all actives have a fitted effect of over 45% in size
VACV Venus inh – inhibitors of vaccinia virus (Venus reporter); Vaccinia virus Venus reporter expression, fluorescence; Potency, µM (highest dose often 36.5 µM), for the others: at the top dose activity change, negative = inhibition, actives largely listed as inhibitors; 330,000 compounds, 0.46% hits; AID 720580; calls by dose curve; tested in A549 cells; also: nearly all actives have a fitted effect of over 30% in size
Vaccinia mCherry – vaccinia inhibition (mCherry reporter); Potency, µM (highest dose often 36.5 µM), without a hit: at the top dose activity change, negative = inhibition, hits mostly inhibitors; AID 720579; 310,000 compounds, 0.63% hits; Vaccinia virus mCherry reporter infection, fluorescence; calls by dose curve; tested in A549 cells; also: nearly all actives have a fitted effect of over 35% in size
* = called active by the depositor; i = inactive; ? = inconclusive; . = no result given; [ ] = dose if it differs, or a comment. Compounds with a hit are over-represented: about 2.2% of the library has one in this group of screens. % is scaled to controls: 0 for no effect and ±100 for the full control effect; potency is read from the fitted curve at half-maximal effect.

SMILES | Giardia FBPA inh | FMDV inh | VACV Venus inh | Vaccinia mCherry
COC(=O)/C=C1\SC(=NC(=O)c2cccc([N+](=O)[O-])c2)NC1=O | -7% | 14µM* | 0% | i
O=C(NCCN1CCC(n2c(=O)[nH]c3ccccc32)CC1)c1ccc(F)c(C(F)(F)F)c1 | . | -28% | 1% | 0%
COc1ccc(/C=N/NC(=S)Nc2cccc(C(=O)O)c2)cc1OC | -20% | 16µM* | -11% | i
CC(=O)c1ccc(NC(=O)CCCSc2nc(-c3ccco3)cc(C(F)(F)F)n2)cc1 | . | -28% | -18% | -23%
Cc1ccc2c(c1)C/C(=C/c1ccc(N(C)C)cc1)C2=O | . | . | 15% | 11%
Cc1ccc2c(c1)Oc1ccc([N+](=O)[O-])cc1C(=O)N2 | 2% | -12% | -5% | -10%
CC(C)CCn1c(SCc2ccc(Cl)cc2)nc2c1c(=O)[nH]c(=O)n2C | 1% | . | -10% | -15%
COc1ccc(S(=O)(=O)N2CCN(C(=O)c3ccc([N+](=O)[O-])o3)CC2)cc1 | -13% | -10% | ? | -18%
Cc1cc(NC2CCCC2)n2ncc(-c3ccccc3)c2n1 | -1% | 40µM* | -6% | 3%
CC(C)(C)c1cc(/C=C(\C#N)C(N)=S)cc(C(C)(C)C)c1O | -3% | ? | ? | ?
CCCCc1c(-c2ccccc2F)ncn1CCc1ccccc1OC | . | ? | 1% | -8%
COc1cccc(CN(C)CC(=O)Nc2cccc(S(=O)(=O)N(C)c3ccccc3)c2)c1OC | . | ? | -14% | -25%
CN(C)S(=O)(=O)c1cc(NC(=O)CSc2ncc(C(F)(F)F)cc2Cl)ccc1Cl | 0% | 28µM* | -11% | -23%
COc1ccc(CC(=O)N2CCc3cc(OC)c(OC)cc3C2COc2ccc(F)cc2)cc1OC (stereo not drawn) | . | 25µM* | -6% | 2%
COc1ccc2[nH]c3c(C)c4ccncc4c(C)c3c2c1 | -14% | ? | 10µM* | 7.1µM*
Cc1cc(C(=O)CCl)c(C)n1-c1ccon1 | -2% | 22µM* | -18% | -16%
Cc1c(C(=O)NCCCc2ccncc2)cnn1-c1nccc(-c2ccccc2F)n1 | . | -20% | ? | ?
O=C1C(=C(O)c2ccccc2)C(=O)c2ccccc21 | -5% | . | 39% | -1%
CCOC(=O)c1cccc(NC2c3ccccc3C(=O)N2Cc2ccco2)c1 (stereo not drawn) | 12% | 13µM* | -8% | ?
O=C(CCl)Nc1cccn2ncnc12 | 4% | -9% | 7.9µM* | .
CCCc1nn2c(=O)cc(COC(=O)c3cccc(NC(=O)COc4ccccc4C)c3)nc2s1 | . | 14µM* | -8%[7.34 µM] | -8%[7.34 µM]
COc1ccc(CN(Cc2ccccc2)C(=O)CN2CCN(C)CC2)cc1COc1ccc(NC(C)=O)cc1 | . | . | -19% | -3%
CCCCCCCCN=C(N)c1ccc(C(=O)OCC2CCCCC2)cc1 | -5% | . | . | .
NS(=O)(=O)c1ccc(N/N=C/c2ccc(O)cc2O)c([N+](=O)[O-])c1 | 2% | 1% | -25% | ?
CC(C)(C)NC(=O)C(c1ccc(-c2ccccc2)cc1)N(C[C@H]1CC[C@@H]([C@@H]2CC[C@H](CO)O2)O1)C(=O)c1ccc(-c2ccccc2)cc1 (stereo partly drawn) | . | ? | ? | 28µM*
SMILES | Giardia FBPA inh | FMDV inh | VACV Venus inh | Vaccinia mCherry
O=[N+]([O-])c1ccc(NN=Cc2cccc3ccccc23)nc1 | . | 16% | 6% | ?
COC(=O)c1ccc(CN2CCOc3ccc(CN4CCC(O)(c5cccnc5)CC4)cc3C2)cc1 | . | 18µM* | -26% | -26%
Cc1ccc(NC(=S)N/N=C/c2ccc([N+](=O)[O-])s2)cc1 | 6% | ? | ? | 10µM*
O=C(NCCc1nnc2n1CCN(Cc1ccsc1)CC2)c1ccc(F)cc1 | . | -8% | -7% | -20%
COc1ccc([C@]23Cc4cc(OC)c(OC)cc4C(O2)c2c(cc(C)oc2=O)O3)cc1 | -4%[12.9 µM] | . | . | .
Cc1[nH]c2ccccc2c1/C=N/O | -1% | 6% | . | .
CS(=O)(=O)N1CCN(c2ccccc2NC(=O)CSc2ccc(Cl)cc2)CC1 | -3% | ? | -29% | i
C=Cc1ccc(N=Cc2c(O)ccc3ccccc23)cc1 | 14µM* | -3% | -20% | ?
CN(C)c1ccc(Sc2ccc3nc(N)nc(N)c3c2)cc1 | . | -30% | 5µM* | 4.5µM*
O=C(C[C@H]1C[C@H](C(=O)N2CCOCC2)[C@@]2(CCC3CCCC3)c3[nH]c4cc(-c5ccco5)ccc4c3CCN2C1=O)NCCc1ccccn1 | . | -27% | 10µM* | ?
O=C(c1cnc(N2CCN(c3ncccn3)CC2)c2ccccc12)N1CCN(c2ncccn2)CC1 | 1% | -6% | -24% | -8%

Compound activity deposited in PubChem by National Center for Advancing Translational Sciences (NCATS).
